MCF10A rerep: A quantitative high throughput screen for small molecules that induce DNA re-replication in MCF 10a normal breast cells; MCF 10A DNA re-replication, Hoechst nuclear intensity, 48 h; Potency, µM (doses to about 46.1 µM), for the others: at the highest dose activity, positive = re-replication, most hits filed as activators; actives 2.9% (n = 350,000); AID 624296, 2012; note: % of control where 0% means no effect; nearly all actives have a fitted effect of over 50% in size
SW480 rereplic: A quantitative high throughput screen for small molecules that induce DNA re-replication in SW480 colon adenocarcinoma cells; SW480 DNA re-replication, Hoechst DNA content imaging, 48 h; Potency, µM (series often up to 46.1 µM), for inactives: at the top dose re-replication activation, hits mostly activators; actives 1.8% (n = 340,000); AID 624297, 2012; note: % of control where 0% means no effect; nearly all actives have a fitted effect of over 55% in size
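Treated cells incubate 48 hr (37 C, 5% CO2), are stained 40 min with Hoechst, and nuclear fluorescence is enumerated; a rise in nuclei with high DNA signal marks re-replication.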
A-T KAP1 phos: qHTS Assay for Identifying a Potential Treatment of Ataxia-Telangiectasia | actives 0.19% (n = 320,000) | F2112 A-T fibroblasts, KAP-1 phosphorylation AlphaLISA; neocarzinostatin DNA damage 30 min before lysis | Potency, µM (doses to about 57.5 µM), for the others: at the top dose activation, usual class: activators | AID 485349, 2010; note: % of control where 0% means no effect; nearly all actives have a fitted effect of over 45% in size
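hTERT-immortalized A-T patient fibroblasts (F2112), 500 cells/well in OPTI-MEM, 1% FBS, got compounds for 60 min, then NCS for 30 min at 37C. Lysates were then assayed for phospho-KAP-1 by AlphaLISA (anti-pKAP1 donor, anti-KAP1 acceptor beads), 6 hr at 25C.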
Integrin act MD: qHTS for Activators of Integrin-Mediated Alleviation for Muscular Dystrophy; alpha7betagal myoblasts, beta-gal FDG fluorescence, 48 h; actives 0.064% (n = 350,000); Potency, µM (highest dose often 38.3 µM), for inactives: top-dose activation, most hits filed as activators; AID 624291, 2012;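 note: 100% = response of the positive control SU9516; nearly all actives have a fitted effect of over 60% in size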
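alpha7betagal+/- myoblasts (passage 13, 250/well) treated 48 h at 37C with compounds at 1:260 dilution of DMSO stock. Lysed, then beta-galactosidase activity read as FDG fluorescence (ex 480/em 540) after 30 min, with pre-read for autofluorescence.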
Mito fusion yeast: qHTS Assay for Small Molecule Inhibitors of Mitochondrial Division or Activators of Mitochondrial Fusion; S. cerevisiae fusion-defective mutant growth rescue, CellTiterGlo 48 h; Potency, µM (doses to about 46.1 µM), for inactives: at the highest dose growth rescue (activation), hits mostly activators; actives 0.23% (n = 320,000); note: % of control where 0% means no effect; nearly all actives have a fitted effect of over 45% in size
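S. cerevisiae fusion-defective temperature-sensitive mutants (e.g. fzo1-1, mgm1-5) grown 48 h at 37C in YPEG (ethanol/glycerol non-fermentable) medium with 23 nl compound per well; growth rescue read as CellTiterGlo luminescence.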
Numbers without * were called inactive; u = inconclusive; x = not tested or not shown; [ ] = dose if it differs, or a comment. Only some compounds are listed: those with a hit (about 4.2% of all), similar ones and a draw of the others. Calls come from the whole dose curve; as a rule, active = well fitted activation curve with a large enough effect; inconclusive = small, poorly fitted or top-dose-only effect; inactive = no such curve, though single readings can be large or run the other way. Potency is the fitted concentration of half-maximal effect.

SMILES	MCF10A rerep	SW480 rereplic	A-T KAP1 phos	Integrin act MD	Mito fusion yeast
Cc1cc(C)cc(NC(=O)CN2CCN(c3ccccn3)CC2)c1	1.2%	-7.6%[9.22 µM]	0.8%	-19.2%	4.5%
CCCCOC(=O)CSC1=C(C#N)C(c2ccccc2OCC)C(C#N)C(=O)N1 (stereo not drawn)	u	10.3µM*	-11.3%	5.1%	-3.0%
COc1ccc(S(=O)(=O)Nc2ccc(S(=O)(=O)Nc3nccs3)cc2)cc1	-39.8%	5.5%	0.7%	12.6µM*	-6.2%
O=C(c1cc2ccccc2o1)N1CCN(Cc2nc3ccccc3s2)CC1	x	x	x	13.0%	x
CCc1nccn1C(=O)c1cnn2c(C(F)F)cc(-c3ccccc3)nc12	x	x	5.4%	x	2.9%
COc1cc(-c2nc3ccc4ccccc4c3c3c2CCC3)cc(OC)c1O	14.6µM*	u	7.1%	8.2%	-23.3%
COc1ccc(CN(C)C(=O)C23CC4CC(CC(C4)C2)C3)c(OC)c1	13µM*	u	4.9%	-43.7%	-18.5%
O=C(c1ccc(Cl)cc1)C1CCN(C(=S)Nc2ccccc2)CC1	-4.2%	3.5%	x	u	x
O=C(O)c1ccc(/C=C2/SC(=S)N(Cc3ccccc3)C2=O)cc1	22.8%	-6.9%	-8.8%	-14.7%	4.6%
CCN(CC)c1ccc(/C=N/NC(=O)C(O)(c2ccccc2)c2ccccc2)o1	7.31µM*	u	-2.8%	x	-2.1%
Cc1ccc(S(=O)(=O)NCC(c2ccco2)N2CCc3ccccc3C2)cc1 (stereo not drawn)	24.9%	1.1%	15.9%	u	u
O=C(Nc1ccccc1)C(Cc1ccccc1)c1ccccc1 (stereo not drawn)	2.8%	-2.4%	x	23.6%	x
Cc1cc(C)cc(NC(=O)CN2CCN(c3ccccc3)CC2)c1	-2.5%	1.4%	10µM*	15.6%	16.2%
C/C(=N/Nc1ccc(C(=O)O)cc1)c1ccc(O)c(O)c1O	1.3%	-150.6%	1.8%	-54.5%	-3.8%
Cc1ccc(NC(=O)COC(=O)c2nn(-c3ccc(Cl)cc3)cc2O)cc1	u	-0.2%	0.6%	16.8%	x
NC(=O)/C=C/C(=O)Nc1ccc(Cl)cc1	14.6µM*	17.7%	-13.0%	-30.1%	-23.8%
COc1cccc([C@@H]2Oc3ccc(OC)cc3C(=O)[C@H]2OC(=O)NCc2ccc3c(c2)OCO3)c1	19.8%	u	12.0%	x	13.3%
COc1ccc(-c2cc(C(F)F)n3ncc(C(=O)N4CCc5ccccc5C4)c3n2)cc1	u	14.6µM*	1.0%	-27.5%	-5.8%
CC1Cn2cc(C(=O)Nc3ccccc3C(F)(F)F)c(=O)c3c(Cl)ccc(c32)O1 (stereo not drawn)	x	x	-3.4%	x	-1.5%
O=C(N/N=C/c1cccs1)c1ccc2ccccc2c1	23.1µM*	u	-3.0%	2.9%	-6.6%
Cc1nc(N2CCN(S(=O)(=O)c3cccc4nonc34)CC2)c2c3c(sc2n1)CCCC3	18.4µM*	0.7%	1.1%	8.4%	6.3%
Cc1ccc2nc(N3C(=O)C(O)=C(C(=O)c4ccco4)C3c3ccc(O)cc3)sc2c1 (stereo not drawn)	x	x	-16.3%	x	4.3%
CS(=O)(=O)c1ccc(C(=O)Nc2nc(-c3ccco3)c(-c3ccco3)s2)cc1	u	7.9%	-3.5%	-29.6%	11.5%
Clc1ccccc1CSc1nncn1NC/C=C/c1ccccc1	9.5%	-0.8%	-2.1%	-32.0%	22.4µM*
CC(C)(C)NC(=O)CSc1ncnc2c1nnn2Cc1ccccc1Cl	14.6µM*	u	5.7%	-41.5%	-4.5%
SMILES	MCF10A rerep	SW480 rereplic	A-T KAP1 phos	Integrin act MD	Mito fusion yeast
CCC1CCC(N2CCN(c3cccc(OC)c3)CC2)CC1 (stereo not drawn)	5.17µM*	-53.9%	4.5%	-18.6%	-1.2%
Cn1nnnc1SCC(=O)Nc1ccc(Oc2ccc(Cl)cc2)cc1	8.2µM*	14.6µM*	1.6%	-45.8%	7.9%
COC(=O)c1ccc(S(=O)(=O)N2CCCN(Cc3cccc(Br)c3F)CC2)n1C	13.6%	u	39.8µM*	-52.3%	-2.7%
Cn1cccc1/C=C1\SC(=Nc2ccc(O)cc2)NC1=O	0.581µM*	0.461µM*	-10.4%	-19.2%	0.1%
CC(=O)Nc1ccc(Oc2sc(C(=O)c3ccccc3)c(N)c2C#N)cc1	20.6µM*	u	1.0%	-34.0%	0.7%
Cc1ccc(S/C=C\C(=O)c2ccccc2)cc1	4.11µM*	u	x	-55.6%	-2.3%
CC(=O)c1ccc(Nc2c3c(nc4ccccc24)CCCC3)cc1	14.6µM*	u	-15.4%	9.3%	4.2%
CCOC(=O)Cc1csc(NC(=O)CSc2nnc(C(C)C)n2C)n1	-5.1%	0.2%	0.708µM*	-13.5%	-7.1%
C=Cc1ccc(Cn2nc(-c3ccc(C)cc3)ccc2=O)cc1	u	16.4µM*	5.5%	-18.8%	17.3%
C/C(=C\c1ccc(N)cc1)c1nc2ccccc2[nH]1	3.2%	-12.5%	7.6%	23.0%	-19.2%
COc1ccc(-c2c3c(=O)n(C)c(=O)n(C)c3cn2-c2ccccc2)cc1	13.0%	-1.3%	-1.8%	-9.2%	5.6%
Cc1nc(SCC(=O)Nc2cc(Cl)ccc2[N+](=O)[O-])nc(C)c1C	9.4%	-1.4%	-7.4%	-13.4%	24.0%
COc1ccc(CNC[C@@H](CCCCN(C)Cc2ccc(OC)cc2)N2C[C@H](c3ccccc3)N(CCc3ccc(Cl)c(Cl)c3)C(=O)C2=O)cc1	u	-8.2%	-3.8%	-7.5%	-21.4%
COc1cc(/C=C/C(C)=NNc2ccccc2)ccc1O	16.4µM*	u	x	-34.7%	x
O=C(OC(C(=O)Nc1ccc(Cl)cc1C(F)(F)F)c1ccccc1)c1c(Cl)cccc1Cl (stereo not drawn)	5.8µM*	2.8%	5.3%	12.6%	0.1%
O=Cc1cccnc1SCc1ccccc1	20.2%	2.59µM*	x	2.0%	x
O=C(NC(=S)Nc1ccccc1N1CCCC1)c1ccc(-c2cccc([N+](=O)[O-])c2)o1	4.2%	20.6µM*	8.6%	11.5%	12.3%
COc1ccc(COc2cc(-c3cccc(OC)c3)nc3ccc(NC(=O)C(C)C)cc23)cc1	u	14.6µM*	8.7%	15.4%	-0.5%
Cc1ccc2nc3sc(C(=O)N4CCCc5ccccc54)c(N)c3cc2c1	u	3.66µM*	5.6%	8.5%	u

Screening data as filed in PubChem BioAssay.
